# Data: PubChem BioAssay (EPA / NIEHS)
# Values joined by “and” are separate entries in the source; they are usually repeats but may differ in a detail not shown here. Equal entries are not always repeated. The source holds several records for some structures; these can differ, active in one and inactive in another. Active and inactive are the calls of the source. The calls were made as follows: active = hit-call score of the fitted dose curve at least 0.9, where 1 is the maximum; inactive = score below 0.9.
# How the values were obtained:
# [1] = APR_HepG2_CellCycleArrest_24hr: Apredica 24-hour HepG2 Assay for Cell Cycle Arrest (AID 2282905); settings: imaging, actives raise or lower the signal;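 also: cell cycle arrest scored as ratio of 2N to 4N nuclear DNA content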
# Method in brief: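 Compounds at 0.39–200 uM (0.5% DMSO) for 24 h, then fixed and Hoechst 33342 stained. Cell-cycle analysis of nuclear DNA content by high-content imaging, fitted bidirectionally versus DMSO.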
# [2] = APR_HepG2_StressKinase_1hr: Apredica 1-hour HepG2 Assay for Stress Kinase (AID 2282906); settings: HepG2 stress kinase (phospho-c-Jun) imaging, actives raise or lower the signal
# Method in brief: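 HepG2 cells dosed 0.39-200 uM (0.5% DMSO) for 1 h, then formaldehyde-fixed. Stress kinase read by phospho-c-Jun immunofluorescence using high-content imaging; bidirectional fit vs DMSO.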
# [3] = APR_HepG2_NuclearSize_24hr: Apredica 24-hour HepG2 Assay for Nuclear Size (AID 2282907); settings: high-content imaging, actives raise or lower the signal
# Method in brief: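 HepG2 cells exposed 24 h to compounds at 0.39–200 uM (0.5% DMSO), fixed, Hoechst 33342 stained and imaged at 20x; nuclear diameter measured by automated image analysis, fitted bidirectionally against DMSO controls.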
# [4] = APR_HepG2_CellLoss_24hr: Apredica 24-hour HepG2 Assay for Cell Loss (AID 2282908); settings: high-content imaging;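 as to AC50: fit in both directions so a hit may be cell loss or gain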
# Method in brief: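 HepG2 cells exposed 24 hr to 0.39–200 uM compound in duplicate at 0.5% v/v final DMSO. Cells fixed in 3.7% formaldehyde and Hoechst 33342-stained. Cell number came from nuclear imaging at 20x. Bidirectional fit versus DMSO.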
# [5] = APR_HepG2_MicrotubuleCSK_24hr: Apredica 24-hour HepG2 Assay for Microtubule CSK Stabilty (AID 2282909); settings: HepG2 microtubule cytoskeleton imaging, actives raise or lower the signal
# Method in brief: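 HepG2 cells were treated 24 hr with compound at 0.39–200 uM in duplicate (0.5% DMSO final), then fixed and permeabilized. Alpha-tubulin immunofluorescence was imaged by high-content microscopy, with bidirectional fitting against DMSO and taxol as positive control.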
# [6] = APR_HepG2_MitoMembPot_24hr: Apredica 24-hour HepG2 Assay for Mitochondrial Membrane Potential (AID 2282911); settings: imaging, actives raise or lower the signal
# Method in brief: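 Human hepatoma HepG2 cultures received ten compound concentrations up to 200 uM for 24 hr. Membrane-potential dye signal, captured by automated fluorescence microscopy, was scored for gain or loss against DMSO controls.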
# [7] = APR_HepG2_MitoMass_24hr: Apredica 24-hour HepG2 Assay for Mitochondrial Mass (AID 2282912); settings: high-content imaging, actives raise or lower the signal
# Method in brief: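 HepG2 cells exposed 24 hr to 0.39–200 uM compound, 0.5% v/v DMSO, in duplicate. Stained before fixation with 250 nM MitoTracker Red CMXRos for 30 min, then imaged at 20x with Hoechst nuclei. Fitted in both directions against DMSO.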
# [8] = APR_HepG2_CellCycleArrest_72hr: Apredica 72-hour HepG2 Assay for Cell Cycle Arrest (AID 2282914); settings: high-content imaging, actives raise or lower the signal
# Method in brief: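 Cell cycle arrest in HepG2 was scored from nuclear DNA content after 72 hr compound treatment (0.39–200 uM). Activity, either gain or loss, was fitted against the DMSO baseline.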
# [9] = APR_HepG2_CellLoss_72hr: Apredica 72-hour HepG2 Assay for Cell Loss (AID 2282915); settings: high-content imaging
# Method in brief: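 HepG2 cells exposed 72 h to compound at 0.39–200 uM (10 concentrations, duplicate) in 0.5% DMSO. Fixed with 3.7% formaldehyde and Hoechst 33342-stained. Imaged at 20x; nuclear count gives cell number, fitted bidirectionally versus DMSO.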
# [10] = APR_HepG2_P-H2AX_72hr: Apredica 72-hour HepG2 Assay for H2AX Phosphorylation (AID 2282916); settings: imaging, actives raise or lower the signal;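 also: phospho-histone H2A.x immunostain intensity per cell marking DNA damage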
# Method in brief: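 HepG2 cells treated 72 h at 0.39–200 uM, 0.5% DMSO final, duplicates. Formaldehyde-fixed, Triton-permeabilised, immunostained for phospho-H2A.x with Hoechst; fluorescence imaged at 20x, bidirectional fit versus DMSO.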
# [11] = APR_HepG2_MitoticArrest_72hr: Apredica 72-hour HepG2 Assay for Mitotic Arrest (AID 2282918); settings: high-content imaging, actives raise or lower the signal
# Method in brief: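 Mitotic arrest in HepG2 is scored from phospho-histone H3 staining after 72 hr dosing across 0.39–200 uM, with DMSO at 0.5% v/v. Nuclei are identified by Hoechst 33342 and fluorescence intensity is quantified per cell.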
# [12] = APR_HepG2_MicrotubuleCSK_72hr: Apredica 72-hour HepG2 Assay for Microtubule CSK Stabilty (AID 2282919); settings: HepG2 microtubule cytoskeleton, high-content imaging, actives raise or lower the signal
# Method in brief: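 HepG2 cells were exposed 72 hr to compound at 0.39–200 uM in duplicate (0.5% DMSO final), then fixed and permeabilized. Alpha-tubulin immunofluorescence was imaged by high-content microscopy, with bidirectional fitting against DMSO and taxol as positive control.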
# [13] = APR_HepG2_P-H2AX_24hr: Apredica 24-hour HepG2 Assay for H2AX Phosphorylation (AID 2282920); settings: high-content imaging, actives raise or lower the signal
# Method in brief: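 Signal comes from a FITC-labeled secondary detecting phospho-histone H2A.x in fixed HepG2 cells, quantified by automated imaging at 20x. Dosing ran 24 hr across 0.39–200 uM with 0.5% v/v DMSO.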
# [14] = APR_HepG2_StressKinase_72hr: Apredica 72-hour HepG2 Assay for Stress Kinase (AID 2282921); settings: HepG2 stress kinase (phospho-c-Jun) imaging, actives raise or lower the signal
# Method in brief: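 HepG2 cells treated 72 hr with 0.39–200 uM compound, 0.5% v/v DMSO, duplicate wells. After formaldehyde fixation and Triton permeabilization, stained with anti-phospho-c-Jun (1:500) and Cy3 secondary, imaged at 20x. Fitted in both directions against DMSO.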
# [15] = APR_HepG2_StressKinase_24hr: Apredica 24-hour HepG2 Assay for Stress Kinase (AID 2282922); settings: HepG2 stress kinase (phospho-c-Jun) imaging, actives raise or lower the signal
# Method in brief: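 HepG2 cells exposed 24 h to 0.39–200 uM compound in duplicate (0.5% v/v DMSO final). Cells fixed in 3.7% formaldehyde, permeabilized and immunostained for phospho-c-Jun; read by high-content fluorescence imaging, fitted bidirectionally against DMSO.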
# [16] = APR_HepG2_MitoMass_72hr: Apredica 72-hour HepG2 Assay for Mitochondrial Mass (AID 2282924); settings: high-content imaging, actives raise or lower the signal;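 also: MitoTracker Red CMXRos stain intensity per cell imaged as mitochondrial mass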
# Method in brief: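 HepG2 cells dosed 72 hr at 0.39–200 uM (0.5% DMSO), in duplicate. MitoTracker Red CMXRos 250 nM loaded 30 min before formaldehyde fixation; high-content fluorescence imaging, bidirectional fit versus DMSO.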
# [17] = APR_HepG2_MitoMembPot_72hr: Apredica 72-hour HepG2 Assay for Mitochondrial Membrane Potential (AID 2282917); settings: imaging, actives raise or lower the signal
# Method in brief: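 HepG2 cells dosed 72 hr with compound at 0.39–200 uM in duplicate, 0.5% v/v DMSO final. Mitochondria stained with 250 nM MitoTracker Red CMXRos for 30 min before formaldehyde fixation, imaged by high-content fluorescence; bidirectional fit versus DMSO.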
# [18] = APR_HepG2_p53Act_72hr: Apredica 72-hour HepG2 Assay for p53 Activation (AID 2282923); settings: high-content imaging, actives raise or lower the signal;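 also: average cellular p53 protein immunofluorescence intensity in HepG2 cells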
# Method in brief: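 HepG2 cells exposed 72 h to 0.39–200 uM in 0.5% DMSO, duplicates. Fixed, permeabilized cells immunostained for p53 (Cy5) with Hoechst; imaged at 20x, fluorescence analyzed bidirectionally against DMSO.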
# [19] = APR_HepG2_MitoticArrest_24hr: Apredica 24-hour HepG2 Assay for Mitotic Arrest (AID 2282910); settings: high-content imaging, actives raise or lower the signal
# Method in brief: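 HepG2 cells, 24 h exposure at 0.39-200 uM (10 concentrations, duplicate, 0.5% DMSO). Fixed, stained for phospho-histone H3 with Hoechst; imaged by high-content microscopy, bidirectional fit versus DMSO.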
smiles,measurement,setting,value
Cc1[nH]c(=O)n(C(C)(C)C)c(=O)c1Cl,outcome,[1],inactive
same,outcome,[2],inactive
same,outcome,[3],inactive
same,outcome,[4],inactive
same,outcome,[5],inactive
same,outcome,[6],inactive
same,outcome,[7],inactive
same,outcome,[8],inactive
same,outcome,[9],inactive
same,outcome,[10],inactive
same,outcome,[11],inactive
same,outcome,[12],inactive
same,outcome,[13],inactive
same,outcome,[14],inactive
same,outcome,[15],inactive
same,outcome,[16],inactive
O=S(=O)(O)C(F)(F)C(F)(F)C(F)(F)C(F)(F)C(F)(F)C(F)(F)C(F)(F)C(F)(F)F,outcome,[1],inactive
same,outcome,[2],inactive
same,AC50,[3],63.8 µM (active)
same,outcome,[3],inactive
same,AC50,[4],122 µM (active) [middle of 5 runs]
same,AC50,[5],113 µM (active)
same,outcome,[5],inactive
same,outcome,[6],inactive
same,AC50,[7],116 µM (active) [middle of 4 runs]
same,outcome,[7],inactive
same,outcome,[8],inactive
same,AC50,[9],111 µM (active) [middle of 5 runs]
same,AC50,[10],104 µM (active) and 9.71 µM (active) and 107 µM (active)
same,outcome,[10],inactive
same,outcome,[17],inactive
same,outcome,[11],inactive
same,AC50,[12],111 µM (active)
same,outcome,[12],inactive
same,AC50,[13],108 µM (active) [middle of 4 runs]
same,outcome,[13],inactive
same,AC50,[14],111 µM (active) and 107 µM (active)
same,outcome,[14],inactive
same,outcome,[15],inactive
same,AC50,[18],5.6 µM (active) and 106 µM (active)
same,outcome,[18],inactive
same,outcome,[16],inactive
CC(C)(C)C(O)C(Oc1ccc(Cl)cc1)n1cncn1 (configuration not stated),AC50,[1],97.1 µM (active) and 78.4 µM (active)
same,outcome,[1],inactive
same,outcome,[3],inactive
same,outcome,[4],inactive
same,outcome,[5],inactive
same,outcome,[6],inactive
same,outcome,[7],inactive
same,AC50,[8],105 µM (active) and 88.3 µM (active) and 39.4 µM (active)
same,outcome,[8],inactive
same,AC50,[9],90.5 µM (active) and 96.3 µM (active) and 36.1 µM (active)
same,outcome,[9],inactive
same,outcome,[10],inactive
same,outcome,[11],inactive
same,outcome,[12],inactive
same,outcome,[13],inactive
same,outcome,[14],inactive
same,outcome,[15],inactive
same,outcome,[18],inactive
same,AC50,[16],98 µM (active)
same,outcome,[16],inactive
O=[N+]([O-])c1c(Cl)c(Cl)c(Cl)c(Cl)c1Cl,outcome,[1],inactive
same,outcome,[2],inactive
same,outcome,[3],inactive
same,outcome,[4],inactive
same,outcome,[5],inactive
same,outcome,[6],inactive
same,outcome,[7],inactive
same,AC50,[8],81.9 µM (active)
same,outcome,[9],inactive
same,outcome,[10],inactive
same,outcome,[11],inactive
same,outcome,[12],inactive
same,outcome,[13],inactive
same,outcome,[14],inactive
same,outcome,[15],inactive
same,outcome,[18],inactive
same,outcome,[16],inactive
Clc1ccccc1-c1nnc(-c2ccccc2Cl)nn1,AC50,[1],67.6 µM (active)
same,outcome,[3],inactive
same,outcome,[4],inactive
same,outcome,[5],inactive
same,outcome,[19],inactive
same,AC50,[6],59.5 µM (active)
same,outcome,[7],inactive
same,outcome,[8],inactive
same,AC50,[9],39.7 µM (active)
same,AC50,[10],46.4 µM (active)
same,outcome,[11],inactive
same,AC50,[12],12.8 µM (active)
same,outcome,[13],inactive
same,outcome,[14],inactive
same,outcome,[15],inactive
same,outcome,[16],inactive
CCC(C)(NC(=O)c1cc(Cl)c(C)c(Cl)c1)C(=O)CCl (configuration not stated),AC50,[1],12.8 µM (active)
same,outcome,[3],inactive
same,AC50,[4],32.3 µM (active)
same,outcome,[5],inactive
same,AC50,[19],8.8 µM (active)
same,AC50,[6],30.1 µM (active)
same,outcome,[7],inactive
same,outcome,[8],inactive
same,outcome,[9],inactive
same,outcome,[10],inactive
same,outcome,[11],inactive
same,outcome,[12],inactive
same,outcome,[13],inactive
same,outcome,[14],inactive
same,outcome,[15],inactive
same,outcome,[18],inactive
same,outcome,[16],inactive
